In the library only some 2.9% were active in any assay of this set; here they are far more common.
ZTA DNA inh = blocks Epstein-Barr virus ZTA, an EBNA-1 counter-screen. P03206. 320,000 tested, 0.15% active. ZTA-DNA binding, fluorescence polarization. inhibition, % at 11 µM; in the data active means inhibition above about 33%
Target sequence (P03206 whole entry, looked up): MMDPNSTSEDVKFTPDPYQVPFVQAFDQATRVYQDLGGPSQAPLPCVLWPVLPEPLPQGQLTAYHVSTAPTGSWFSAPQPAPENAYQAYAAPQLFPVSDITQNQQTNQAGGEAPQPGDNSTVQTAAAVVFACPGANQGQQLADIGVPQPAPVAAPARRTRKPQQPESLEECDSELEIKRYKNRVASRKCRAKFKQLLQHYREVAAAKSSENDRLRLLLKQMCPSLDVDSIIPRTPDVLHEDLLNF
EBNA-1 inh = blocks EBNA-1 binding to DNA | AID 1950 | EBNA-1 DNA binding, fluorescence polarization | 300,000 tested, 0.34% active | inhibition, % at 14.8 µM; in the data active means inhibition above about 28%
PAFAH1B3 inh = inhibitors of human PAFAH1B3; Q15102; recombinant PAFAH1B3, FP-rhodamine probe, fluorescence polarization; inhibition, % at 3.39 µM; 340,000 tested, 0.28% active;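 active means inhibition above the screen-wide average of all tested compounds plus 3 SD, cut at about 25% in these data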
pPAFAH FP inh = pPAFAH (human) enzyme inhibition; recombinant pPAFAH, FP-rhodamine probe fluorescence polarization; Q13093; inhibition, % at 3.39 µM; 330,000 tested, 1.5% active; AID 463082;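 active means inhibition above the mean inhibition across the screen plus 3 SD, cut at about 25% in these data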;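 further: inhibitors block binding of the rhodamine activity-based probe so polarization drops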
PAFAH2 FP inh = PAFAH2 (human) inhibition. Q99487. recombinant PAFAH2, FP-rhodamine activity probe, fluorescence polarization. inhibition, % at 3.39 µM. 340,000 tested, 0.99% active;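 active means inhibition above the mean over all tested compounds plus 3 SD, cut at about 30% in these data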;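 further: inhibitors block probe labeling of enzyme so polarization drops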
PAFAH1B2 inh = blocks human PAF acetylhydrolase 1b catalytic subunit 2. inhibition, % at 3.39 µM. 340,000 tested, 1.2% active. AID 492953. recombinant PAFAH1B2, FP-rhodamine activity probe, fluorescence polarization;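 active means inhibition above the mean of all tested compounds plus 3 SD, cut at about 24% in these data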
Target sequence (P68402 whole entry, looked up): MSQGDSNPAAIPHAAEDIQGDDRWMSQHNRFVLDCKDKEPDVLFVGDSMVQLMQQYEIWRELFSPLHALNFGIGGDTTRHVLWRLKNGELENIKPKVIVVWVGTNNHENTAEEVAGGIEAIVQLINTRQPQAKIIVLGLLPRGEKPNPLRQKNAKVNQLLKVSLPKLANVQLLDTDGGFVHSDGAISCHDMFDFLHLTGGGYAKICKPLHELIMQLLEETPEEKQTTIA
A number is an active result; . = inactive; / = not tested or not shown; + = active, no number.

SMILES	ZTA DNA inh	EBNA-1 inh	PAFAH1B3 inh	pPAFAH FP inh	PAFAH2 FP inh	PAFAH1B2 inh
Cc1ccc(C2CC(=O)NC(SCc3ccccc3)=C2C#N)cc1 (configuration not stated)	.	.	.	30	.	.
NS(=O)(=O)c1ccc(NC(=O)C2(c3ccccc3)CCCC2)cc1	.	.	.	.	.	27
CCCc1nc2c(sc3nc4c(cc32)COC(C)(C)C4)c(=O)n1CCN(CC)CC	.	.	.	.	.	.
CCCC(=O)Nc1ccc(C(=O)Nc2ccc([N+](=O)[O-])cc2OC)cc1	.	.	.	.	.	.
CN1C(=O)C2(OCC(COc3ccc(Cl)cc3)O2)c2ccccc21 (configuration not stated)	.	.	.	.	.	.
COc1cccc(NC(=O)CN(C)C(=O)Cc2c(C)nc3ccccc3c2C)c1	.	/	.	.	.	.
CCN(CC)c1ccc(/C=C(\C#N)C(=O)c2ccc(Br)cc2)cc1	.	.	41	.	81	55
CCOC(=O)c1c2c3c(cccc3n(C)c1=O)C(=O)c1ccccc1-2	.	.	26	31	.	.
O=C1c2c(O)ccc(O)c2C(=O)c2c(NCCNCCO)ccc(NCCNCCO)c21	+	110	.	.	.	.
CCN(CC(=O)Nc1ccc(OC)cc1)C(=O)c1ccc2[nH]c3c(c2c1)CC(C)CC3 (configuration not stated)	.	/	.	.	.	27
O=C(C[C@@H]1C/C=C\C[C@@H](Cc2ccc(F)cc2)C(=O)OCCNC1=O)N[C@H](CO)Cc1ccccc1	/	/	.	.	.	27.1
O=S1(=O)CCOC[C@H](Cc2ccccc2)N1Cc1ccc(F)cc1	.	.	.	.	.	33
COc1ccc(C)c2sc(N(CCN(C)C)C(=O)c3ccc4ccccc4c3)nc12	.	.	.	.	.	.
Clc1ccc(OCc2nc(-c3ccncc3)no2)cc1	.	.	.	.	.	27
Cc1ccc(C)c(OCCC(=O)OCC(=O)NCc2ccc(F)cc2)c1	.	.	.	30	.	.
NS(=O)(=O)c1ccc(NNC(=O)c2ccccc2)cc1	.	.	/	.	/	/
COc1ccc(C)cc1NC(=O)CN(C)S(=O)(=O)c1ccc2c(c1)CC(C)N2C(C)=O (configuration not stated)	.	.	.	.	.	.
N#Cc1c(-c2ccncc2)c2c([nH]c1=S)CCCC2	.	.	.	.	.	.
Cc1sc(N(C(=O)CCc2ccccc2)c2ccc(C(=O)O)cc2)nc1-c1ccccc1	.	.	.	25	.	34
COc1ccccc1Nc1nc(N)nc(CSC(=S)N2CCCCC2C)n1 (configuration not stated)	.	.	.	.	.	.
CC1CCCC(C)N1C(=O)CSc1nc(N)c(-c2ccccc2)c(=O)[nH]1 (configuration not stated)	.	.	.	.	.	24.9
O=C(N/N=C/c1ccncc1)c1cc([N+](=O)[O-])cc([N+](=O)[O-])c1O	.	.	.	32	.	.
Cc1noc(C)c1NC(=O)Nc1ccc2c(c1)CC(=O)N([C@H](C)CO)C[C@@H](C)[C@H](CN(C)CC1CCCCC1)O2	/	/	.	.	.	.
COc1ccc(N2CCN(CC(=O)Nc3ccc(C)c(C)c3)CC2)cc1	.	.	.	.	.	.
O=C(COC(=O)CCNS(=O)(=O)c1ccc(Cl)cc1)Nc1ccccc1OC(F)F	/	/	.	/	.	.
SMILES	ZTA DNA inh	EBNA-1 inh	PAFAH1B3 inh	pPAFAH FP inh	PAFAH2 FP inh	PAFAH1B2 inh
NS(=O)(=O)c1ccc(NC(=O)c2ccc(CNS(=O)(=O)c3cc(C(F)(F)F)ccc3Cl)cc2)cc1	.	.	.	.	.	.
Cc1cc(C)cc(N(C(=O)c2sc(C)nc2C)C(C(=O)NC(C)(C)C)c2ccncc2)c1 (configuration not stated)	.	.	.	.	.	.
Nc1nccnc1C(=O)OCC(=O)C12CC3CC(CC(C3)C1)C2	.	.	.	.	.	.
C=CCNc1oc(-c2cccs2)nc1S(=O)(=O)c1ccccc1	.	.	.	.	.	.
Cc1ccc2nc(CSc3nc(C)cc(C)c3C#N)[nH]c2c1	.	.	.	26	.	.
Cc1ccc2nc(NC(=O)C3CCCN3C(=O)OC(C)(C)C)sc2c1 (configuration not stated)	.	.	.	.	.	.
O=C(Nc1ccccc1Cl)Nc1ccccc1Cl	.	.	.	.	.	.
Cc1c(CC(=O)O)c(=O)oc2c(C)c3occ(-c4ccc(Br)cc4)c3cc12	.	.	.	.	.	28.9
O=C(O)CCN1C(=O)C2C3CC(C2C1=O)C1C(c2ccccc2)c2sc(=O)[nH]c2SC31 (configuration not stated)	.	.	.	.	.	83.8
COc1ccc(NS(=O)(=O)c2cccc(-c3nnc4n3CCCCC4)c2)cc1	.	.	.	28.5	.	.
Cc1ccc(/C=N/N2CCN(Cc3ccc(Cl)cc3)CC2)o1	.	.	.	.	.	.
CC(=O)CCC(=O)N1CCC(n2nccc2NC(=O)c2ccccc2C)CC1	.	.	.	.	.	.
COC(=O)c1ccc(NC(=O)C(=O)N2CCN(C(=S)NCCc3ccccc3)CC2)cc1	.	.	.	.	.	.
S=c1[nH]nc(-c2ccccc2Cl)n1Cc1ccccc1	.	.	.	.	.	27.1
CCOC(=O)Cn1c(=O)oc2cc(S(=O)(=O)Nc3ccc(F)cc3)ccc21	.	.	.	28	.	.
Cc1ccccc1Cc1c(C)nc2nc(SCC(=O)NCc3ccco3)nn2c1C	.	.	.	.	.	.
Cc1cc(C)c(S(=O)(=O)N2CCOC2CNC(=O)C(=O)NCCN2CCOCC2)c(C)c1 (configuration not stated)	.	.	.	.	.	.
O=C(NCC1CCCO1)c1cccc(S(=O)(=O)Nc2ccc(F)cc2)c1 (configuration not stated)	.	/	.	24.8	.	.
O=C(NCCCN1CCCC1=O)c1cccc(S(=O)(=O)Nc2ccc(F)cc2)c1	.	/	.	34.1	.	.
C[C@@H]1COC(=O)[C@H](Cc2ccc(F)cc2)CC/C=C/C[C@@H](CC(=O)N[C@H](CO)Cc2ccccc2)C(=O)N1	/	/	.	.	.	.
O=C1S/C(=C\c2ccc(O)c([N+](=O)[O-])c2)C(=O)N1Cc1cccc([N+](=O)[O-])c1	.	.	/	.	/	/
COc1ccc(C2C(C#N)=C(N)Oc3c2ccc2cccnc32)cc1OC (configuration not stated)	.	.	.	.	.	.
NC(=NCCc1ccc(Cl)cc1)NS(=O)(=O)c1ccccc1	.	.	.	.	.	54
O=C(NCCO)c1ccc2[nH]c3ccccc3c2c1	.	.	.	.	.	.
Cc1ccccc1OCC(=O)Nc1ccc2[nH]ncc2c1	.	.	.	.	.	.
SMILES	ZTA DNA inh	EBNA-1 inh	PAFAH1B3 inh	pPAFAH FP inh	PAFAH2 FP inh	PAFAH1B2 inh
COc1ccc(N)c2c1C(=O)c1ccccc1C2=O	.	.	.	.	.	.
O=C(CNS(=O)(=O)c1ccc(Br)s1)NCCc1ccc(Cl)cc1	.	.	.	.	.	29.3
O=C(NCC1CCCO1)c1ccc(NC(=O)c2cccc([N+](=O)[O-])c2)cc1 (configuration not stated)	.	.	.	.	.	.
COc1ccc(NC(=O)CSc2nnc(CNC(=O)COc3ccc(Cl)cc3)o2)c(OC)c1	.	.	.	.	.	.
O=c1cc[nH]c2c(Cl)cccc12	.	.	.	.	.	.
CCOC(=O)c1c2c(n(Cc3ccccc3)c1C)C(=O)C(=O)c1ccccc1-2	/	/	79	/	52	30
O=S(=O)(NCCSc1ccccn1)c1ccc(Br)cc1	.	.	.	.	.	25
